Data on 39 compounds can be found in PubChem BioAssay.

The inhibition is the change of the read-out against control, counted positive when it falls.

Values without a mark were called inactive. This is one part of the list. Calls of active or inactive are those of the source.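 How the source made its calls, unless noted: active means mean inhibition of the triplicate above the hit cutoff set for the earlier primary screen (cut at about 25% in these data); inactive means the rest.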

Assay [1] addresses Oxytocin receptor (Homo sapiens) (UniProt P30559). The assay can be described thus: oxytocin receptor activation, retest of hits – fluorescence, CHO-OTR cells, triplicate, confirmation (AID 434963;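 active means mean activation above about 20% derived from the earlier single-dose screen, limit read from the data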;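 further: peak over minimum fluorescence ratio per well during a 100 second FLIPR read; 0% = DMSO alone and 100% = oxytocin high control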). The conditions noted are these: Fluo-8 calcium fluorescence, agonist, at 3 µM, stronger effect = higher value.
For assay [2], the target named is Vasopressin V1a receptor (Homo sapiens) (UniProt P37288). The assay can be described thus: activators of vasopressin V1R in CHO cells – cell-based, triplicate, fluorescence, counter-screen for OXTR agonist project (AID 434991;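 active means mean activation over triplicate exceeds the hit threshold set in the earlier primary screen, cut at about 20% in these data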;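 further: peak over basal fluorescence ratio within a 100 second read; 0% = DMSO alone and 100% = 3 nM vasopressin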). As to conditions: Fluo-8 calcium fluorescence, at 3 µM, stronger effect = higher value.
Sequence of Vasopressin V1a receptor (Homo sapiens) (P37288 whole entry, looked up): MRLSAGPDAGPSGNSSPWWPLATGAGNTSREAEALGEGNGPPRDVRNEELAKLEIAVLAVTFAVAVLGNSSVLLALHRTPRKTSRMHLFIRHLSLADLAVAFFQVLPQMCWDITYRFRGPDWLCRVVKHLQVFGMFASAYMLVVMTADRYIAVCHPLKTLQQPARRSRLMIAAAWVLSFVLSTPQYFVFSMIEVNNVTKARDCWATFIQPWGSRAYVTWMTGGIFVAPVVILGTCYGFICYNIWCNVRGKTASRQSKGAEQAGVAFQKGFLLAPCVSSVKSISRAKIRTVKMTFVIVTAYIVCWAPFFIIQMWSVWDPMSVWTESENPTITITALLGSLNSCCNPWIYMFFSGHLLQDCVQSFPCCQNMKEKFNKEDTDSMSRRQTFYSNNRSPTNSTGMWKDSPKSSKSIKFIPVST
Assay [3] concerns transactivating tegument protein VP16 (Human herpesvirus 1). The assay can be described thus: compounds suppressing VP16-driven luciferase signal – cell-based, luminescence, single concentration, counter-screen for SRC2 inhibitor project (AID 652007; in the data active means inhibition above about 36%). As to conditions: cell-based VP16 transactivation luciferase reporter, at 8.9 µM, stronger effect = higher value. A general note: The purpose of a counterscreen is to sort out artefacts and off-target activity.

For assay [4], the target named is Nuclear receptor coactivator 2 (Homo sapiens) (UniProt Q15596). Nature of the assay: inhibition of GAL4-SRC2 driven luciferase expression – cell-based, luminescence, HEK293, triplicate, confirmation (AID 652008;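 active means mean inhibition above 46.5%, the solvent-only control mean plus 3 SD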;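 further: 0% = DMSO-treated cells and 100% = Gossypol at 36 µM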). As to conditions: HEK293 GAL4-SRC2 luciferase reporter, at 8.9 µM, stronger effect = higher value.
Sequence of Nuclear receptor coactivator 2 (Homo sapiens) (Q15596 whole entry, looked up, the tested form may be a part): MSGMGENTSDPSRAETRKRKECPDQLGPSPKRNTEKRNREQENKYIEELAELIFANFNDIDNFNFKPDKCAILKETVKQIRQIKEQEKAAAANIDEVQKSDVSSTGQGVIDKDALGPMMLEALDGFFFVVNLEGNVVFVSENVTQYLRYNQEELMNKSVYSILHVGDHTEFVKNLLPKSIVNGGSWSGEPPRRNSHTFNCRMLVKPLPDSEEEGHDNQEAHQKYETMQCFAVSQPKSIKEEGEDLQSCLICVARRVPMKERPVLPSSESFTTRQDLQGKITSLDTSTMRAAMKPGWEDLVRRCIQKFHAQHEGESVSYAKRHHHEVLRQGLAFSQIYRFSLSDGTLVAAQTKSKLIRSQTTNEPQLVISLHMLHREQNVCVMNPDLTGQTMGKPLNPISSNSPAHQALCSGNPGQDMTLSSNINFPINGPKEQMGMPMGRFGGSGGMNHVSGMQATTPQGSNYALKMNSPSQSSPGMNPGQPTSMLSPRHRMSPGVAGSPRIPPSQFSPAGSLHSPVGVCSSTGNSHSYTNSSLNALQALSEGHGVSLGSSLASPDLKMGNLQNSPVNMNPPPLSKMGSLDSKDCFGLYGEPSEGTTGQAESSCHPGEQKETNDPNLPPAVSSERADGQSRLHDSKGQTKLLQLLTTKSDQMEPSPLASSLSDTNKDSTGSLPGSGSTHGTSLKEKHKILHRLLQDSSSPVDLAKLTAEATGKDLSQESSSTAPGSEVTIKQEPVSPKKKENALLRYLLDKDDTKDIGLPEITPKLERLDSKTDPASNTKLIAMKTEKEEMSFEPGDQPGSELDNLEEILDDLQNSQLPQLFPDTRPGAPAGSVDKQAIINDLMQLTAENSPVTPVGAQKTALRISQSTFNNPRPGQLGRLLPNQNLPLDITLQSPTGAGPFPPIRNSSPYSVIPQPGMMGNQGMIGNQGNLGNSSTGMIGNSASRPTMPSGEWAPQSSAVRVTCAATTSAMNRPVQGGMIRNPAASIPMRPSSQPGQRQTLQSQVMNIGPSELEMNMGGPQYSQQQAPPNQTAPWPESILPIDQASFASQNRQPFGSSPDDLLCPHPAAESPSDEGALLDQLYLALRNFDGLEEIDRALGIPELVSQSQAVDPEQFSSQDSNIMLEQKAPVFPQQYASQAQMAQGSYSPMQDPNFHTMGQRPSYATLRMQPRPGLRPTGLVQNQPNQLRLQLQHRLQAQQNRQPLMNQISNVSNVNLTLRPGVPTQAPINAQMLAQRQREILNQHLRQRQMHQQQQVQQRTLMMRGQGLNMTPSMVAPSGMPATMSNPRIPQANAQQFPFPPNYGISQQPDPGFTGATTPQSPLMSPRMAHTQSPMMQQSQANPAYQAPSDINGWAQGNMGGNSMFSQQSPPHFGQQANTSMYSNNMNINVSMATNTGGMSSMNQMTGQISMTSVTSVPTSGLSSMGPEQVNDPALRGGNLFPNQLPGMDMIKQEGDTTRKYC
Assay [5] addresses (Lyso)-N-acylphosphatidylethanolamine lipase (Mus musculus) (UniProt Q8VD66). The assay can be described thus: mouse ABHD4 hydrolase blockers, triplicate – biochemical, fluorescence polarization, confirmation (AID 720658;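 active means mean inhibition across replicates above the hit cutoff set in the primary screen, cut at about 30% in these data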;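 further: 0% = wild-type ABHD4 with DMSO and 100% = catalytically dead S159A mutant with DMSO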). As to conditions: purified mABHD4, FP-Rh probe fluorescence polarization; at 8.92 µM; stronger effect = higher value.
For assay [6], the target named is Insulin-degrading enzyme (Homo sapiens) (UniProt P14735). The assay can be described thus: cellular IDE Abeta-cleavage inhibition – fluorescence polarization, HEK cells, FAbetaB substrate, confirmation (AID 435028;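 active means mean inhibition across triplicate wells above the cutoff set by the earlier primary insulin-degrading enzyme screen, cut at about 16% in these data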;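 further: 0% = DMSO wells and 100% = 60 µM reference IDE inhibitor Ii1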). As to conditions: at 5.59 µM, stronger effect = higher value.
Sequence of Insulin-degrading enzyme (Homo sapiens) (P14735 whole entry, looked up): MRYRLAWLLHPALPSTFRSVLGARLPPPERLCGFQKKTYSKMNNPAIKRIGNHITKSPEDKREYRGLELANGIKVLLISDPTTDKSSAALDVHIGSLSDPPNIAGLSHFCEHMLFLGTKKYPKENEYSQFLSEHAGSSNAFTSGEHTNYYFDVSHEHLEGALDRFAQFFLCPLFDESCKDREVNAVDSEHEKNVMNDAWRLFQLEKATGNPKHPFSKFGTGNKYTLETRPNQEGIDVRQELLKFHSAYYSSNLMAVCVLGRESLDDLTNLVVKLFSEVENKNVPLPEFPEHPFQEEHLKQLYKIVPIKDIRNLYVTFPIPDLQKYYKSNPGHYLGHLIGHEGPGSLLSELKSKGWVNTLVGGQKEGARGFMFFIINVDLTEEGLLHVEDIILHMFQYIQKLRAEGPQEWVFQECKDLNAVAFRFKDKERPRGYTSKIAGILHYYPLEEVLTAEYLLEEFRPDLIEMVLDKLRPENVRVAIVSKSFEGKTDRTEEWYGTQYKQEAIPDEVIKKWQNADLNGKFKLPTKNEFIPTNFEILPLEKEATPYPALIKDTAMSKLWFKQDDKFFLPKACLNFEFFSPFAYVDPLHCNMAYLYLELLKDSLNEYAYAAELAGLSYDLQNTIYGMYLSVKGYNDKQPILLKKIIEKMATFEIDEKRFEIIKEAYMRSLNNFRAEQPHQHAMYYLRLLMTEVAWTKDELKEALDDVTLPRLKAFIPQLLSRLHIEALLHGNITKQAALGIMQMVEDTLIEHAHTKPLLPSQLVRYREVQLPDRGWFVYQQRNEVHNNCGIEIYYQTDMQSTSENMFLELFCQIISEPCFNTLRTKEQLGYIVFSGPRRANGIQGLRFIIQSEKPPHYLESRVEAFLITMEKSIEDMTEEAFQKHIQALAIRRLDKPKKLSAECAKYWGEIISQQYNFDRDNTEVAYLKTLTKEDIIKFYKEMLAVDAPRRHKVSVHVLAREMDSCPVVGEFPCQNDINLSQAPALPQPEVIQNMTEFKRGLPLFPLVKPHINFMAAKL
Assay [7] can be described thus: HEK cell viability loss – luminescence, cytotoxicity control for IDE inhibitor project (AID 449730; in the data active means inhibition above about 22%;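 further: 0% = vehicle wells and 100% = reference cytotoxic drug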). As to conditions: HEK293 cytotoxicity, ATP luminescence; at 5.59 µM; stronger effect = higher value.
Assay [8] deals with Photoreceptor-specific nuclear receptor (Homo sapiens) (UniProt Q9Y5X4). Nature of the assay: retest of NR2E3-NCOR disrupting agonists – cell-based, luminescence, CHO-S two-hybrid, confirmation (AID 624378;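 active means average inhibition above a cutoff equal to the mean inhibition of all tested compounds plus one SD, cut at about 70% in these data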;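 further: 0% = DMSO in NR2E3 cells and 100% = DMSO in cells lacking NR2E3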). The conditions noted are these: CHO-S mammalian two-hybrid NR2E3-NCOR, luciferase luminescence; at 3.98 µM; stronger effect = higher value.
Sequence of Photoreceptor-specific nuclear receptor (Homo sapiens) (Q9Y5X4 whole entry, looked up): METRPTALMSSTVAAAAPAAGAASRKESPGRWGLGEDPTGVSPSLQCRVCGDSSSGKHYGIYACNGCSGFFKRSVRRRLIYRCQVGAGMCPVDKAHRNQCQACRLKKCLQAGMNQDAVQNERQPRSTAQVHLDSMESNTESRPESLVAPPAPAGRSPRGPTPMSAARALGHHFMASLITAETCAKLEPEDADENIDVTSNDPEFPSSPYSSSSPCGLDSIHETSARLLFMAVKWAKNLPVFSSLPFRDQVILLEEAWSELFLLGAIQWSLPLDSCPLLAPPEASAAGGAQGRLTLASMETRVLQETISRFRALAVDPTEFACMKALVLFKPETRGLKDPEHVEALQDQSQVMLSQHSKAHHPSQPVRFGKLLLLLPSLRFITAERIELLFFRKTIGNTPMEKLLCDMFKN
The nature of assay [9]: nonselective effects on VP16 transactivation – cell-based, luminescence, CHO-S, high throughput, counter-screen for NR2E3 agonist project, confirmation (AID 624379;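 active means mean inhibition above a cutoff equal to the average over all tested compounds plus one standard deviation, cut at about 70% in these data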;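 further: 0% = DMSO with VP16-transfected cells and 100% = DMSO with cells lacking VP16; higher means less reporter light so more repression of VP16 activity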). The conditions noted are these: CHO-S GAL4-VP16 luciferase reporter, at 3.98 µM, stronger effect = higher value.
Assay [10] addresses Platelet-activating factor acetylhydrolase (Homo sapiens) (UniProt Q13093). The assay can be described thus: inhibition of plasma PAF acetylhydrolase – biochemical, fluorescence polarization, human, confirmation (AID 463230).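 Further: 0% = enzyme with DMSO and 100% = wells lacking pPAFAH enzyme.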 The conditions noted are these: recombinant pPAFAH, FP-Rh probe fluorescence polarization; at 3.39 µM; stronger effect = higher value.
Assay [11] addresses Serine protease HTRA1 (Homo sapiens) (UniProt Q92743). The assay can be described thus: confirming inhibition of human HTRA1 – biochemical, fluorescence polarization, confirmation (AID 540248;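 active means mean inhibition over three repeats above a set limit taken from the earlier primary screen, cut at about 37% in these data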;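 further: 0% = HTRA1 with DMSO and 100% = wells lacking HTRA1; inhibitors block probe binding so polarization drops and inhibition rises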). As to conditions: recombinant HTRA1, FP-rhodamine activity-based probe, at 5.96 µM, stronger effect = higher value.
For assay [12], the target named is Protein-arginine deiminase type-4 (Homo sapiens) (UniProt Q9UM07). The assay can be described thus: protein arginine deiminase 4 blockade, retest – biochemical, fluorescence polarization, confirmation (AID 488796;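 active means mean inhibition across replicates above the hit cutoff set by the earlier primary screen, cut at about 15% in these data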;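 further: inhibitors block active-site labeling by the probe so polarization falls; 0% = PAD4 with probe and DMSO and 100% = probe without PAD4 enzyme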). As to conditions: recombinant PAD4, RCA probe fluorescence polarization; at 6.36 µM; stronger effect = higher value.
Sequence of Protein-arginine deiminase type-4 (Homo sapiens) (Q9UM07 whole entry, looked up, the tested form may be a part): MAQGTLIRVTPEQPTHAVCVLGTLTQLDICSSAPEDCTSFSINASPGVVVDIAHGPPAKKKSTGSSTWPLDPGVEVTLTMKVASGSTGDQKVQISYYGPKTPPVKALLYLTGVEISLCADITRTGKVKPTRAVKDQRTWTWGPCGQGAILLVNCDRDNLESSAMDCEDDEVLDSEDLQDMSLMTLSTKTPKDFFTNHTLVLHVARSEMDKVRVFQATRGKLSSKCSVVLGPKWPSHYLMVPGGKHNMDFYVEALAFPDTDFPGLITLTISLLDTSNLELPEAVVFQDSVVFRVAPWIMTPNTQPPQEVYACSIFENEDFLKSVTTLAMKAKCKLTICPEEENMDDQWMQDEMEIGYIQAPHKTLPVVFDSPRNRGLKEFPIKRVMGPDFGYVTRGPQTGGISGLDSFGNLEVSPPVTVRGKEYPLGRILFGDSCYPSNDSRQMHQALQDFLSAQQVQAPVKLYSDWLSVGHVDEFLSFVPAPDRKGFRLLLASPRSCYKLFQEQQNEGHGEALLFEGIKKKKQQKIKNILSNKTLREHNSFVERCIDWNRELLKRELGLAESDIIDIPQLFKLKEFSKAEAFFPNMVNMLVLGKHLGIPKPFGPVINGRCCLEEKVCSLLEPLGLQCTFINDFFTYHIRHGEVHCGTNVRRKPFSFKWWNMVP
In assay [13] the test system is DAF-12 nuclear receptor (Heterodera glycines), GAL4-LBD fusion. The assay can be described thus: hgDAF-12 GAL4 fusion reporter activation, retest – cell-based, luminescence, HEK293, GAL4-LBD fusion, confirmation (AID 743050;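 active means mean activation over triplicate wells above the hit cutoff derived from the earlier primary screen, cut at about 11% in these data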;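 further: 0% = DMSO low control and 100% = 2 mM sodium butyrate high control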). The conditions noted are these: HEK293 GAL4-hgDAF12 luciferase reporter, agonist mode; at 6.8 µM; stronger effect = higher value; percent of butyrate response. For orientation: A reporter such as luciferase makes a cellular process visible.

For assay [14], the target named is Oxysterols receptor LXR-beta (Homo sapiens) (UniProt P55055). The assay can be described thus: nonspecific reporter activation via LXR – cell-based, luminescence, HEK293, H. glycines campaign, counter-screen for hgDAF-12 agonist project, confirmation (AID 743051;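 active means mean activation of the triplicate above a set limit carried over from the primary screen, none filed active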). As to conditions: HEK293 Gal4-LXR luciferase reporter, 24 h; at 6.8 µM; stronger effect = higher value.
Assay [15] has as its target Nuclear receptor coactivator 3 (Homo sapiens) (UniProt Q9Y6Q9). The assay can be described thus: NCOA3 GAL4-fusion reporter inhibition – cell-based, luminescence, quadruplicate, confirmation (AID 588792;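 active means mean inhibition over 43.08%, the solvent-only control mean plus 3 SD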;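 further: 0% = DMSO treated cells and 100% = gossypol at 36 µM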). As to conditions: HEK293 GAL4-SRC3 luciferase reporter, at 3.6 µM, stronger effect = higher value.
The test system of assay [16] is transactivating tegument protein VP16 (Human herpesvirus 1), Gal4-VP16 luciferase reporter. Nature of the assay: repression of VP16-driven luciferase reporter – cell-based, luminescence, high throughput, counter-screen for SRC3 inhibitor project (AID 588794; in the data active means inhibition above about 30%). As to conditions: mammalian cells, at 3.6 µM, stronger effect = higher value.
Assay [17] in a line: VP16-driven transactivation reporter suppression – cell-based, luminescence, HEK293, counter-screen for COUP-TFII antagonist project (AID 687007; in the data active means inhibition above about 13%). The conditions noted are these: HEK293 Gal4-VP16 luciferase reporter, at 8.5 µM, stronger effect = higher value.
The target in assay [18] is COUP transcription factor 2 (Homo sapiens) (UniProt P24468). Nature of the assay: retest of COUP-TFII reporter suppressors – cell-based, luciferase reporter, HEK293, triplicate, confirmation (AID 687008;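 active means mean inhibition over three repeats above a set limit taken from the earlier primary screen, cut at about 38% in these data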;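 further: 100% = cells given the luciferase reporter alone without the COUP-TF2 vector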). The conditions noted are these: HEK293 NGFI-A luciferase reporter, luminescence; at 8.5 µM; stronger effect = higher value.

Sequence of Oxytocin receptor (Homo sapiens) (P30559 whole entry, looked up): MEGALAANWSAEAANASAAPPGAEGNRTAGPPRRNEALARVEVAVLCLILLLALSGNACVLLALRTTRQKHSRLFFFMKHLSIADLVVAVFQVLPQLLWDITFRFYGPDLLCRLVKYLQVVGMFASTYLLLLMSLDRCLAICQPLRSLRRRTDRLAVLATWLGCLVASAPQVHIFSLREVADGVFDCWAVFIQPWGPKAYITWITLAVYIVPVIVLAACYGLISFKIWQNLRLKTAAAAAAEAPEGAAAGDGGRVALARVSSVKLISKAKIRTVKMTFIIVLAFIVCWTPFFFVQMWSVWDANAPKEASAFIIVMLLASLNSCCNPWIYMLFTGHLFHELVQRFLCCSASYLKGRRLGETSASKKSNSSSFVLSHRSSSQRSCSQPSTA
Sequence of Platelet-activating factor acetylhydrolase (Homo sapiens) (Q13093 whole entry, looked up): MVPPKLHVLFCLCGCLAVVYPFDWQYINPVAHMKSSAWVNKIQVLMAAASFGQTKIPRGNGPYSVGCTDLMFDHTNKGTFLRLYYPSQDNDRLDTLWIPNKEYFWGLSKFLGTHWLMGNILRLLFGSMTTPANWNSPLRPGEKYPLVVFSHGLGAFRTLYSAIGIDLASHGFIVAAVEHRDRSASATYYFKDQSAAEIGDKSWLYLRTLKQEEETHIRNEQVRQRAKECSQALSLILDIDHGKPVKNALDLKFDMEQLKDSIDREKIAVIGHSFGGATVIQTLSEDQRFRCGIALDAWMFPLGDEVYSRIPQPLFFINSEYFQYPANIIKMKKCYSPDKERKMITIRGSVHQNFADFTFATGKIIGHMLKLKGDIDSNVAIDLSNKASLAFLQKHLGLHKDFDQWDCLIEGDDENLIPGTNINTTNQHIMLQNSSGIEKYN

Consider `CCc1ccc(-c2nn(-c3ccccc3)cc2CSC(=N)N)cc1`, for which the values for the activation in [1] and in assay [2] were 11% and 7.29%, respectively. Besides, the inhibition in assay [3] is -13.8%; in assay [4] it was -7.64%; in [5] it was 43.6% (active).
With `Oc1ccc(-c2onc3ccc(Cl)cc23)cc1`, the inhibition was 101% (active) in [6] and 12.7% in assay [7].
On the same counts, the results for `CCC(=C/c1sc2ccc3ccccc3c2[n+]1C)/C=C1\Sc2ccc3ccccc3c2N1C` are 13.4% and 110% (active).
`Cc1cc(Cl)ccc1OCCCC(=O)NCc1ccncc1`: the inhibition is 7.81% in assay [6] and 14.7% in [7].
For the compound `COc1cc(/C=C2/SC(=S)N(Cc3ccccc3)C2=O)cc(OC)c1O`, the values for the activation in [1] and in assay [2] were 29.3% (active) and 38.2% (active), respectively. Moreover, the inhibition is 142% (active) in assay [6] and 19.6% in [7].
With `Cc1c(C(=O)Nc2cccc(-c3nnc4n3CCCCC4)c2)oc2ccccc12`, the figures for the inhibition in assay [6] and in assay [7] were 5.89% and 21.4%, respectively.
`COc1ccc(NS(=O)(=O)c2ccc(Oc3c(C#N)cccc3C#N)cc2)cc1`: the activation in [1] was 17.5%; in assay [2], 13.7%. Also, the inhibition was 94.9% (active) in [8] and 88% (active) in [9].
As for `Cc1c(-c2cccc(Cl)c2)nc2ccccc2c1C(=O)OCC(=O)N(C)C1CCS(=O)(=O)C1` (centres undefined), the inhibition in [6] is 16.9% (active); in assay [7], 14.1%.
Consider `Cc1cccc(-n2c(Cc3cc(=O)[nH]c(=O)[nH]3)nnc2SCC(=O)Nc2cccc(C(F)(F)F)c2)c1`, for which the inhibition in assay [6] is 6.02%; in assay [7] it was 3.28%.
The matching figures for `O=C(/C=C/c1ccc(OCc2c(F)cccc2Cl)cc1)N1CCOCC1`: 12.4% and 67.9% (active).
On the same counts, the results for `CCCCc1cc(=O)oc2c(C)c(OCC(=O)N3CCC(C(N)=O)CC3)ccc12` are 8.74% and 11.7%.
As for `COc1cccc(CNC(=O)CCC2CCCN(C(=O)c3ccc(F)c(Cl)c3)C2)c1` (centres undefined), in [10], the inhibition is 17.2%.
On the same count and under the same terms, in the case of `Cc1ccc(-n2c(C)cc(/C=C(\C#N)C(=O)NCC3CCCO3)c2C)cc1` (centres undefined) it was 63.7% (active).
For the compound `O=C(N/N=C/c1cccnc1)c1cc2ccccc2cc1O`, the inhibition in [10] was 5.94%; in [11], 13.8%.
Consider `OC(CNCC1CCCO1)Cn1c2ccc(Br)cc2c2cc(Br)ccc21` (centres undefined), for which the inhibition in [10] is 37.2% (active).
Consider `Cc1cc(C(=O)CSc2nc(N)cc(=O)[nH]2)c(C)n1CCc1ccc(Cl)cc1`, for which the values for the inhibition in [10] and in assay [12] were 74.3% (active) and 13.4%, respectively.
Turning to `O=C(O)C(c1ccccc1)N1C(=O)/C(=C\c2ccc(-c3cccc(Cl)c3)o2)SC1=S` (centres undefined), in assay [10], the inhibition is 55.4% (active).
As to `CC1CCCCC1NC(=O)COC(=O)Cc1ccc(Cl)cc1` (centres undefined), in [10], the inhibition was 22.3%.
Same read-out and setting: in the case of `Cc1ccccc1-n1c(SCC(=O)Nc2cccc3ccccc23)nc(O)cc1=O` it was 4.9%.
On to `C=CCC1=C/C(=C\c2c(N)n3nc(CC(=O)N4CCOCC4)sc3nc2=O)C=C(OC)C1=O`, for which the values for the inhibition in assay [6] and in assay [7] were 25.9% (active) and 12.5%, respectively.
Regarding `Cc1cc(C(=O)CSc2nc(N)cc(=O)[nH]2)c(C)n1-c1cccc(F)c1`, the inhibition in assay [10] was 51.8% (active).
On the same count and under the same terms, in the case of `O=C(CCC1CCCCC1)Nc1cc(C(F)(F)F)ccc1N1CCOCC1` it was 6.87%.
On to `COc1ccc(/C=C/C(=O)c2cc(Br)ccc(=O)c2O)cc1`, for which the inhibition in assay [10] was 20.5%.
On the same count and under the same terms, in the case of `CCc1ccc(CN(C)C(=O)CCc2nnc(-c3ccc(-c4ccccc4)cc3)o2)nc1` it was 11.8%.
With `COc1ccc(N=C(C)c2sc3ccccc3c2O)cc1`, the inhibition in [6] was 56.1% (active); in assay [7], 15.2%. The activation is 18.6% (active) in assay [13] and 0.76% in assay [14].
For `COc1ccc(C(=O)Nc2nc(-c3ccc(S(=O)(=O)N4CCOCC4)cc3)cs2)cc1`, the inhibition in assay [6] was 3.32%; in [7] it was 68.2% (active); in assay [12], 18.9% (active); in assay [15], -12.4%; in assay [16], -5.9%; in [3] it was 16.2%. For the same compound, the inhibition in assay [4] was 21.5%; in assay [17] it was -11.1%; in assay [18], 40.2% (active).
With `COc1cccc(/C=N/NC(=O)c2[nH]nc3c2CCc2ccccc2-3)c1O`, the inhibition in assay [10] was 38.9% (active).
With `Cc1ccc(/C=N/NC(=O)c2cc3ccccc3cc2O)o1`, the inhibition in assay [10] is 9.89%; in [11], 38.8% (active).
As to `CN(C)S(=O)(=O)c1cccc(-c2nn(-c3ccccc3)cc2/C=C2\SC(=S)N(CC(=O)O)C2=O)c1`, the inhibition in [10] is 40.4% (active); in assay [12], 2.15%.
As for `COCC(C)NC(=O)c1ccc(-n2nc(C(F)(F)F)cc2-c2cccs2)cc1` (centres undefined), the inhibition in assay [10] was 23.6%.
The same measure, in the same setting: as for `COc1ccc(C(=O)NC(=S)Nc2ccccc2N2CCN(S(C)(=O)=O)CC2)cc1OC`, the figure is -1.51%.
Same read-out and setting: in the case of `COC(=O)c1cc(S(=O)(=O)Nc2ccc(C)c(F)c2)c[nH]1` it was 24.1%; in that of `CCCCC(=O)Nc1ccc2c(c1)C(=O)NC2=O`, 4.81%.
Consider `Fc1ccc2[nH]c3c(N4CCSCC4)ncnc3c2c1`, for which the inhibition in assay [6] was 7.91%; in [7], 49.2% (active); in assay [8] it was 84.4% (active); in [9], 63.2%; in [17], 4.31%; in assay [18], 48% (active).
Consider `CC(=O)N1CCN(C(=O)c2cc(-c3ccc(C)o3)nc3ccccc23)CC1`, for which the inhibition in assay [10] is 5.07%.
The same measure, in the same setting: as for `Cc1ccc(-c2noc(CSc3nnc(-c4ccncc4)n3-c3ccc(F)cc3)n2)cc1`, the figure is 1.52%; as for `CC1(OC(=O)C2CCCC2)C(=O)C=C2C=C(c3ccc(C#N)cc3)OC=C2C1=O` (centres undefined), 53.2% (active).
With `O=C(N/N=C/c1ccc(OC(=O)c2ccccc2Cl)cc1)c1ccc(O)cc1`, the inhibition in assay [6] is 4.51%; in assay [7] it was 6.4%.
`COc1cc(C2CC(=O)N3CN(Cc4ccccc4)CSC3=C2C#N)ccc1OCc1ccccc1` (centres undefined): in assay [10], the inhibition was 14.2%.
